We go through nine targets from the supplement of paper PMC10849652.

Holding throughout (assay): log2 fold change, soluble protein after heating vs DMSO (PISA); higher = thermal stabilisation; K562 cells, 10 uM, 30 min; active = over 0.2 and 3.5 SD of the protein, either way, in both replicates (recomputed)
Compound in experiment [1]: Cc1ccc(NC(=O)c2ccc(CN3CC[C@H](N(C)C)C3)c(C(F)(F)F)c2)cc1Nc1nccc(-c2cncnc2)n1 [bafetinib]
A digest of the protocol:
(§1)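 Values are thermal stability changes relative to control samples and are taken from duplicates. They are stated as log2 fold changes. Before quantification by TMTpro 16plex LC-MS/MS with equalised channel sums, K562 cells at 2×10^6 cells/mL were treated with 10 μM compound for 30 min, heated in aliquots for 3 min across 48°C-58°C, pooled, extracted in PBS with 0.5% NP-40 at 4°C, and centrifuged at 21,000xg for 90 min to give the soluble supernatant.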

Compound in experiment [2]: Cc1cccc(CC(=O)N2CCc3c2ccc(-c2cn(C)c4ncnc(N)c24)c3F)n1
A digest of the protocol:
as §1

Compound in experiment [3]: Cc1cn(-c2cc(NC(=O)c3ccc(C)c(Nc4nccc(-c5cccnc5)n4)c3)cc(C(F)(F)F)c2)cn1 [nilotinib]
A digest of the protocol: as §1

Compound in experiment [4]: Cc1nc(Nc2n[nH]c3c2CN(C(=O)N[C@H](CN(C)C)c2ccccc2)C3(C)C)c2sccc2n1
A digest of the protocol: as §1

Compound in experiment [5]: Cc1ncc(-c2ccnc(Nc3ccc(S(C)(=O)=O)cc3)n2)n1C(C)C
An outline of the steps:
as §1

Compound in experiment [6]: Cn1cc(-c2ccc3c(c2)CCN3C(=O)Cc2cccc(C(F)(F)F)c2)c2c(N)ncnc21
An outline of the steps: as §1

Compound in experiment [7]: Cn1cc(-c2ccc3nnc(C(F)(F)c4ccc5ncccc5c4)n3n2)cn1
A digest of the protocol: as §1

Compound in experiment [8]: Cn1cncc1[C@@](N)(c1ccc(Cl)cc1)c1ccc2c(c1)c(-c1cccc(Cl)c1)cc(=O)n2C [tipifarnib]
A digest of the protocol:
as §1

Compound in experiment [9]: FC(F)(F)c1ccc(/C=C/c2nc(COc3ccc(CCCCn4ccnn4)cc3)co2)cc1 [mubritinib]
A digest of the protocol:
as §1

Compound in experiment [10]: Cc1nc(Nc2ncc(C(=O)Nc3c(C)cccc3Cl)s2)cc(N2CCN(CCO)CC2)n1 [dasatinib]
An outline of the steps:
as §1

Of roughly 7,900 targets only a part is listed; those with a hit were picked by preference. About 0.6% of all pairs of compound and target were hits. Unmarked numbers belong to inactive results.

Chain of UniProt Q3B7T1 (Q3B7T1 whole entry, looked up): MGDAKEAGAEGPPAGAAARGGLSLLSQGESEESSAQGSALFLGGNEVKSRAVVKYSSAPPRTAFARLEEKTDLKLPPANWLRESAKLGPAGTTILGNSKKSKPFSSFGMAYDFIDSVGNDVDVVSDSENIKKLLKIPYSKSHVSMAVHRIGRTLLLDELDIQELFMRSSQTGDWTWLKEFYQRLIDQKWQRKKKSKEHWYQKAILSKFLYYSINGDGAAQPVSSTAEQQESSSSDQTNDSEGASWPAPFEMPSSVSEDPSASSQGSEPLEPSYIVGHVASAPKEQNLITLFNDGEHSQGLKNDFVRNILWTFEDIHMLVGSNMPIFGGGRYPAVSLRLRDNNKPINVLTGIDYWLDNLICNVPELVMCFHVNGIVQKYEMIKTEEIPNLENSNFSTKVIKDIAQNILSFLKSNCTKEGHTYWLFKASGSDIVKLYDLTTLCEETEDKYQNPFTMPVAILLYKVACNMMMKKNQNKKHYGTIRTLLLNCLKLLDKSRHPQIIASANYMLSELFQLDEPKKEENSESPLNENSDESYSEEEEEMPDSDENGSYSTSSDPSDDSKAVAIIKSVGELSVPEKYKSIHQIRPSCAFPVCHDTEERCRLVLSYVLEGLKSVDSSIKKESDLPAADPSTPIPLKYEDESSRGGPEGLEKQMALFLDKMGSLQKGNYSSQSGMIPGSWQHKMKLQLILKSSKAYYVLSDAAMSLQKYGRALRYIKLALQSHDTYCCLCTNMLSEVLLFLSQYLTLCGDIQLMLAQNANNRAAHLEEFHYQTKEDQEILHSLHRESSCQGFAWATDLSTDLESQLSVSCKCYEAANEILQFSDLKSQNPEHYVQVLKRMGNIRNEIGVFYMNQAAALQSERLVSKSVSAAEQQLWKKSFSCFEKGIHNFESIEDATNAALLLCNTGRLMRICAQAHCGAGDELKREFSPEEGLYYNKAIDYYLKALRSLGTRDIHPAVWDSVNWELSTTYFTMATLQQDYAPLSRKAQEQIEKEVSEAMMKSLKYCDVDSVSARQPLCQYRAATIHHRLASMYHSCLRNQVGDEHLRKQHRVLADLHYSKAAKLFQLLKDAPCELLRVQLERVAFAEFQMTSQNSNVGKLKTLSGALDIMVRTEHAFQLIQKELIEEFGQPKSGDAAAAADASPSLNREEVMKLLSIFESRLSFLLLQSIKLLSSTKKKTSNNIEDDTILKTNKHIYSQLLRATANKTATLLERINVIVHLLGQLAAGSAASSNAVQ
Chain of UniProt O60573 (O60573 whole entry, looked up): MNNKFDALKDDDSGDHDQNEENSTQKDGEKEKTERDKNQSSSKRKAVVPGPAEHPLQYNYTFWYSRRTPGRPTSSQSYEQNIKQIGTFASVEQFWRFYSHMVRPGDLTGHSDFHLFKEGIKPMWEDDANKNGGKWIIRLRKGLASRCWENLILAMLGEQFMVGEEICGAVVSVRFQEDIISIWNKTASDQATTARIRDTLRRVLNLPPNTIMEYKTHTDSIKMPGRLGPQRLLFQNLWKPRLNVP
Chain of UniProt P68104 (P68104 whole entry, looked up): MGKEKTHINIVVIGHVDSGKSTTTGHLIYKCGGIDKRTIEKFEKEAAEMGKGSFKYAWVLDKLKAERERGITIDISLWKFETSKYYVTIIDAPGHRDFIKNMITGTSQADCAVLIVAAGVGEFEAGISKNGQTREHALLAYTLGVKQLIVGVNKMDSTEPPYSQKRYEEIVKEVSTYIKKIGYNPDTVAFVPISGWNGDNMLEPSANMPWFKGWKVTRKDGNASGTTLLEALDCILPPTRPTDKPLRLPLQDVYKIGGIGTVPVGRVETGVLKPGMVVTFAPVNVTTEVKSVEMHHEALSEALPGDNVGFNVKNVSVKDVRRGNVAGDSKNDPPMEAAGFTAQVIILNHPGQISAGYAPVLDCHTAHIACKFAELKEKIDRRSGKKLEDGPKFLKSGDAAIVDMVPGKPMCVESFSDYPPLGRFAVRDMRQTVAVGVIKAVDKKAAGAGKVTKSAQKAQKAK
Chain of UniProt Q14118 (Q14118 whole entry, looked up): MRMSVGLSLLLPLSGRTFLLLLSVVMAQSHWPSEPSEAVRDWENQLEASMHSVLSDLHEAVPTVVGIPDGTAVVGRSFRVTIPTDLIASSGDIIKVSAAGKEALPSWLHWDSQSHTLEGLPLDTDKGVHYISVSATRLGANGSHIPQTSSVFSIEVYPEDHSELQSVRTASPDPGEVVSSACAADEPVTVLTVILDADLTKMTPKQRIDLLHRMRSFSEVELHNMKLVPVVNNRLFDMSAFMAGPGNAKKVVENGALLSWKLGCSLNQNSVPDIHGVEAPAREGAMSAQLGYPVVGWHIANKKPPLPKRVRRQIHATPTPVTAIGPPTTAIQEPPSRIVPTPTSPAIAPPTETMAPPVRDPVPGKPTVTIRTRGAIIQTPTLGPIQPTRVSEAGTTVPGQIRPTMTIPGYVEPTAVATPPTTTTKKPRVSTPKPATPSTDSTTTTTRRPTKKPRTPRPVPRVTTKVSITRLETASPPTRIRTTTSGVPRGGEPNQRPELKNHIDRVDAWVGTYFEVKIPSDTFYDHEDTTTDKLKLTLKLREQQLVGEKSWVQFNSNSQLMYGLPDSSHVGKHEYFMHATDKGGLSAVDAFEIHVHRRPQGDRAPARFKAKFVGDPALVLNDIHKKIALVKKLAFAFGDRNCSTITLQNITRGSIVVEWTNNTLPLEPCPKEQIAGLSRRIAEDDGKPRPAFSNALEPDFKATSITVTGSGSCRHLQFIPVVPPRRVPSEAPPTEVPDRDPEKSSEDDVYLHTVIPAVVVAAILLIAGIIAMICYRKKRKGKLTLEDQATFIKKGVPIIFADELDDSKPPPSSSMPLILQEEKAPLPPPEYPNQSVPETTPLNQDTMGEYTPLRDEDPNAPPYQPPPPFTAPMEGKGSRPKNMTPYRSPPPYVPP
Chain of UniProt P50570 (P50570 whole entry, looked up): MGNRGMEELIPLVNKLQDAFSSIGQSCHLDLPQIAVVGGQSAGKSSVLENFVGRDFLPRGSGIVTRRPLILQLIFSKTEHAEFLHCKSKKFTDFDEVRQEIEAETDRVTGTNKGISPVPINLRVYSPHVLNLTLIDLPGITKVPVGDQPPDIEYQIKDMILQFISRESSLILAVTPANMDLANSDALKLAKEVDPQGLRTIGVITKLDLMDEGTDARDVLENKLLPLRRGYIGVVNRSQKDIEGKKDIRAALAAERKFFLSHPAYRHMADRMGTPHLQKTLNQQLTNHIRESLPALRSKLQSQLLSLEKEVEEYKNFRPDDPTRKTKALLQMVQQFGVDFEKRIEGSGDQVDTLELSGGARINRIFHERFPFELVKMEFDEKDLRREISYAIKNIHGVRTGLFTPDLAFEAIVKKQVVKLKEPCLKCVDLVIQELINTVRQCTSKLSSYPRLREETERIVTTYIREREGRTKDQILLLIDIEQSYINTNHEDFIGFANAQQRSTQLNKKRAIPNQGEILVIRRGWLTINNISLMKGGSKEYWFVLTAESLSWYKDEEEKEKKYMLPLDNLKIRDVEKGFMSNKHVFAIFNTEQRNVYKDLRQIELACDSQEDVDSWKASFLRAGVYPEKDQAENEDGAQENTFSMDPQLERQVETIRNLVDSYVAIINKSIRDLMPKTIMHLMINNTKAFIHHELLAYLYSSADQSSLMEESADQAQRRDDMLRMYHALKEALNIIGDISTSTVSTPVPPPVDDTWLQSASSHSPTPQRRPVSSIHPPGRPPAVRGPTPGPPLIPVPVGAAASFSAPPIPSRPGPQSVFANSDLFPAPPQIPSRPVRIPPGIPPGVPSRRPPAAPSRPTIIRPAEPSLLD
Chain of UniProt O60610 (O60610 whole entry, looked up): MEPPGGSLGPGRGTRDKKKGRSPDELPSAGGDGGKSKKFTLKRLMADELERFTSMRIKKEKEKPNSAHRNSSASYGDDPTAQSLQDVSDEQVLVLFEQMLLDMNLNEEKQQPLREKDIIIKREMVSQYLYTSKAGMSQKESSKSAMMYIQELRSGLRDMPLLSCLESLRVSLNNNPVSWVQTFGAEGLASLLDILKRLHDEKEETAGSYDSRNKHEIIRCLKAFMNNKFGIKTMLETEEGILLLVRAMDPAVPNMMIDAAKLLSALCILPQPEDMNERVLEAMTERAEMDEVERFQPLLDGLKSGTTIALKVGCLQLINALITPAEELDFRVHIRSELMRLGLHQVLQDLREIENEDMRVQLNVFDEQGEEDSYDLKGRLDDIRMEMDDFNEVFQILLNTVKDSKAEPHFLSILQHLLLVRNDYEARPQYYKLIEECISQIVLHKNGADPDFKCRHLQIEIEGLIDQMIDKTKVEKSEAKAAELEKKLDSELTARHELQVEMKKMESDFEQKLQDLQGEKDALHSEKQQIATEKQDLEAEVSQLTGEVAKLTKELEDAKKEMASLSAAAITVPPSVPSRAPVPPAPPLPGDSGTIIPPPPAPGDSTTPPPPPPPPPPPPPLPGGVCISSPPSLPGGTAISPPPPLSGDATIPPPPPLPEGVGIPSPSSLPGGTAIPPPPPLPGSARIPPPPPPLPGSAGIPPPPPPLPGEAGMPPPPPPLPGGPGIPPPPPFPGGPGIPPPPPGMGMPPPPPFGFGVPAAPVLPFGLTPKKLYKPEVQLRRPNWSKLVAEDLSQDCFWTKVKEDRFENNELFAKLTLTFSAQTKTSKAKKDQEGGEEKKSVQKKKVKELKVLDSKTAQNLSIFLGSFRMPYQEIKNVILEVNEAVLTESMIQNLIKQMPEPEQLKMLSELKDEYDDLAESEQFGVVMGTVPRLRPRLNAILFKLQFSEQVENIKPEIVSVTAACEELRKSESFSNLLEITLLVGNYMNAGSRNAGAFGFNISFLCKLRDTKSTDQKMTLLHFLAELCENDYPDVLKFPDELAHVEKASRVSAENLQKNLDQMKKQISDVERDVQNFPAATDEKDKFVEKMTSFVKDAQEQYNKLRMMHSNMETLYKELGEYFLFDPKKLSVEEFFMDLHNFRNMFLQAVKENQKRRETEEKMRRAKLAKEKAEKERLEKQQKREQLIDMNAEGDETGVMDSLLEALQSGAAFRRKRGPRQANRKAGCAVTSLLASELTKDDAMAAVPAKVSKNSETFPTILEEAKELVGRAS

In the case of EGR1 (UniProt P18146), the log2 fold change in [1] was -0.257; in experiment [2] it was 0.141; in experiment [3], -0.001; in [4] it was -0.352; in experiment [5] it was -0.295; in experiment [6], -0.24. For the same target, the values for the log2 fold change in [7], in experiment [8] and in experiment [9] were -0.106, 0.139 and -0.121, respectively.

Turning to EDRF1 (UniProt Q3B7T1), the log2 fold change in experiment [1] was -0.04; in experiment [2], -0.209; in experiment [10], -0.157; in experiment [6], -0.275; in experiment [7], -0.114; in experiment [9], 0.045.

On to DNM2 (UniProt P50570), for which the log2 fold change was -0.035 in [1]; 0 in experiment [2]; -0.054 in [3]; -0.003 in [4]; -0.099 in experiment [10]; 0 in [5]. The log2 fold change is 0.075 in experiment [6], 0.007 in experiment [7], -0.071 in experiment [8] and 0.017 in [9].

For EEF1A1 (UniProt P68104), the log2 fold change in experiment [1] is -0.114; in experiment [3] it was 0.042; in experiment [4] it was -0.113; in experiment [10] it was -0.116; in experiment [5], 0.001; in experiment [6] it was 0.044. Also, the log2 fold change in experiment [7] is -0.063; in [8], -0.057; in experiment [9], -0.033.

DIAPH1 (UniProt O60610): the log2 fold change was 0.088 in experiment [1]; 0.057 in experiment [2]; -0.011 in experiment [3]; -0.197 in experiment [4]; -0.055 in experiment [10]; 0.077 in [5]. The log2 fold change was -0.083 in experiment [6], -0.035 in experiment [7], -0.077 in experiment [8] and 0.039 in experiment [9].

On to ECPAS (UniProt Q5VYK3), for which the log2 fold change in [1] was 0.031; in experiment [2], 0.105; in [3], -0.067; in [4] it was -0.038; in experiment [10], -0.255 (active); in experiment [5], 0.077. Further, the log2 fold change in experiment [6] is -0.011; in experiment [7] it was -0.043; in experiment [8] it was -0.202; in experiment [9] it was 0.021.

For the target EIF4E2 (UniProt O60573), the log2 fold change was -0.055 in experiment [1]; -0.094 in experiment [3]; -0.052 in experiment [4]; -0.232 in experiment [10]; -0.004 in experiment [5]; 0.082 in experiment [6]. Moreover, the log2 fold change in experiment [7] was -0.059; in experiment [8], -0.127; in experiment [9], 0.035.

Consider DNM2 isoform 4 (UniProt P50570), for which the log2 fold change was 0.154 in [1]; 0.062 in [2]; -0.006 in experiment [3]; 0.047 in [4]; -0.007 in [10]; -0.047 in [5]. Further, the log2 fold change was 0.006 in experiment [6], 0.005 in [7] and 0.108 in experiment [9].

As to DAG1 (UniProt Q14118), the log2 fold change in experiment [1] was 0.03; in experiment [2], -0.076; in experiment [3], 0.085; in experiment [4], 0.003; in experiment [10] it was 0.025; in experiment [5] it was -0.008. The log2 fold change in experiment [6] is -0.001; in [7], 0.073; in experiment [8] it was 0.035; in experiment [9], 0.05.
